Hits are enriched below; roughly 4% of the tested compounds scored in any of these assays.
ERAP1 HTS inh: human ERAP1 aminopeptidase inhibitors, primary screen, biochemical, single point, plate reader; Endoplasmic reticulum aminopeptidase 1 (Homo sapiens), Q9NZ08; recombinant ERAP1, Leu-AMC fluorescence, 60 min; inhibition, % at 10.7 µM; hit rate 0.15% among 340,000; AID 652197, 2013;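 active = mean replicate inhibition of at least 30%, or all replicates individually reaching that 30% level; inactive = mean below 30% and not every replicate reaching it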;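 note: 0% = neutral control wells and 100% = L-leucinethiol positive control wells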
FGF22 binding: binders of human FGF22 protein, primary screen, FGF22 synaptogenesis inhibitor project, biophysical, thermal shift, single point. Fibroblast growth factor 22 (Homo sapiens), Q9HCT0. hit rate 1.5% among 340,000. activity (Tm shift, normalised), % at 9.99 µM. recombinant FGF22 thermal shift, SYPRO orange fluorescence; percent of sucrose octasulfate shift, DMSO zero. AID 651658, 2012;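 active = mean Tm shift, scaled 0 neutral to 100 positive control, at about 1.3% or above, every replicate too, limit read from the data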
Target sequence (Q9HCT0 whole entry, looked up): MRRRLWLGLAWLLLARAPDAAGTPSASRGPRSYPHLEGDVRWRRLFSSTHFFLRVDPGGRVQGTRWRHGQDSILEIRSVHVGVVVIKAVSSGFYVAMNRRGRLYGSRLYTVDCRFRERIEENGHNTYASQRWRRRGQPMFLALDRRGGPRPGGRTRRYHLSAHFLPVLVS
MLL AF4-AF9 inh: inhibitors of AF4 peptide binding to AF9, primary screen, biochemical, AlphaScreen, biotin-AF4 peptide, FLAG-AF9, single point | AID 651704, 2012 | Protein AF-9 (Homo sapiens), P42568 | inhibition, % at 10 µM | hit rate 0.47% among 350,000;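 active = every replicate reaching a set inhibition limit, whatever the replicate mean, cut at about 25% in these data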;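 note: 0% = plate neutral control median and 100% = total signal loss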
DENV2 CPE rescue: inhibitors of DENV2 cytopathic effect, primary screen, cell-based, plate reader, single concentration. DENV2-infected cells, cytopathic effect rescue. CPE inhibition, % at 9.99 µM. hit rate 1.7% among 350,000. AID 651640, 2012; in the data active = CPE inhibition above about 20%, passing the limit was not always enough; tested in BHK-21 cells;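 note: 0% = median of neutral control wells and 100% = median of positive control wells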
RAD52 inh: RAD52 DNA annealing inhibitors, primary screen, biochemical, FRET, single point, set 2. DNA repair protein RAD52 homolog (Homo sapiens), P43351. recombinant RAD52 DNA annealing, FRET fluorescence. inhibition, % at 18.7 µM. hit rate 0.46% among 360,000. AID 651710, 2012;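 active = every replicate showing at least 50% inhibition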
Target sequence (P43351 whole entry, looked up): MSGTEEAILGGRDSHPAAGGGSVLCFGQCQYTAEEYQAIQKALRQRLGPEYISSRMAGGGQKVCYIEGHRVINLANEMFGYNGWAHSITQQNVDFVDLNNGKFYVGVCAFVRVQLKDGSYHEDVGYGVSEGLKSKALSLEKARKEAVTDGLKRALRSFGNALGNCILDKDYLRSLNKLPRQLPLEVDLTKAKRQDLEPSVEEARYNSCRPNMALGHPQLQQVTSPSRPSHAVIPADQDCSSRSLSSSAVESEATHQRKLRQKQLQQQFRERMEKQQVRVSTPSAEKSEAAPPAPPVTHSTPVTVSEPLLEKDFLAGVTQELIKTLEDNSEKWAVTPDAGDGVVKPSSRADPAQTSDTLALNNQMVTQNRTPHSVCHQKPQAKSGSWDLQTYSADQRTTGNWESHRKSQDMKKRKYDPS
* = called active by the depositor; ? = inconclusive; nt = no result shown; ! = not active in a repeat.

SMILES	ERAP1 HTS inh	FGF22 binding	MLL AF4-AF9 inh	DENV2 CPE rescue	RAD52 inh
CSS(=O)(=O)c1cccc2cccnc12	85*	0	-4	5	0
C[C@@H]1CN([C@@H](C)CO)C(=O)c2cc(NC(=O)Nc3ccc4c(c3)OCO4)ccc2O[C@@H](C)CCCCO[C@@H]1CN(C)C(=O)Nc1ccccc1	3	-1	4	-2	27
COc1cccc(C(=O)Nc2ccc3c(c2)C(=O)N(C)[C@H]2CC[C@H](CC(=O)NCC4CC4)O[C@H]2CO3)c1	-1	0	-1	1	0
C[C@H]1CN([C@@H](C)CO)C(=O)Cc2cc(NC(=O)C3CCCCC3)ccc2O[C@@H]1CN(C)Cc1ccc(C(F)(F)F)cc1	1	0	-1	39*	5
O=C(C[C@@H]1CC[C@H]2[C@@H](COC[C@@H](O)CN2C(=O)c2ccc(F)cc2)O1)NC1Cc2ccccc2C1	-3	0	-1	-2	-8
C[C@@H]1CN([C@@H](C)CO)C(=O)Cc2cc(NC(=O)Nc3cccc4ccccc34)ccc2O[C@@H]1CN(C)S(=O)(=O)c1ccc(Cl)cc1	-1	0	3	8	-2
CCOC(=O)C1(CCCc2ccccc2)CCN(C(=O)c2cnc(C)cn2)CC1	-5	44*	0	-6	-2
CC(=O)Nc1cccc(C(=O)/C=C/c2ccc(/C=C/C(=O)c3cccc(NC(C)=O)c3)cc2)c1	2	43*	1	3	-34
COCc1cn(CC[C@H]2CC[C@@H](NC(=O)Cc3cccnc3)[C@H](CO)O2)nn1	nt	0	-2	-5	0
COc1ccc(NC(=O)N(C)C[C@@H]2Oc3ccc(NC(=O)CCCCCC(=O)Nc4ccccc4N)cc3C(=O)N([C@H](C)CO)C[C@@H]2C)cc1	1	0	1	53*	-21
C[C@@H]1CN([C@@H](C)CO)C(=O)Cc2cc(NC(=O)Nc3cccc4ccccc34)ccc2O[C@H]1CN(C)C	-4	0	3	21*	16
Cc1cccc(S(=O)(=O)N[C@@H]2CC[C@@H](CCNC(=O)c3cnccn3)O[C@@H]2CO)c1	-1	0	-1	31*	3
C[C@H](CO)N1C[C@H](C)[C@@H](CN(C)Cc2ccncc2)Oc2c(NS(=O)(=O)c3cccs3)cccc2C1=O	-5	0	1	34*!	-16
COCC#Cc1ccc([C@@H]2[C@@H](CO)N3CCCCN(C(=O)COC)C[C@H]23)cc1	-5	0	-1	34*	-2
Cc1ccc(S(=O)(=O)N(C)C[C@H]2Oc3ccc(NC(=O)NC(C)C)cc3C(=O)N([C@H](C)CO)C[C@@H]2C)cc1	-1	nt	-1	5	4
COc1ccc2c3c(n(C)c2c1)[C@@H](CO)N(Cc1ccc2c(c1)OCO2)CC31CCN(C(C)=O)CC1	4	0	2	-2	-8
O=C(C[C@@H]1CC[C@H]2[C@@H](COC[C@@H](O)CN2C(=O)c2cccnc2)O1)NCc1ccc(-c2ccccc2)cc1	0	0	-4	27*	-7
Cc1nc2ccccn2c1C(=O)N/N=C/c1ccccc1	-1	0	1	3	14
COc1ccc2c3c(n(C)c2c1)[C@@H](CO)N(S(=O)(=O)c1ccc(C)cc1)CC31CCN(S(=O)(=O)c2ccc(C)cc2)CC1	-2	0	1	-2	-18
O=C(c1ccc(N2CCN(C(=O)c3ccc(F)c(F)c3)CC2)cc1)c1cccc(F)c1	-2	0	-5	?	-8
Cn1ccs/c1=N\C(=O)Nc1cccc(Cl)c1	-2	43*	-1	9	-8
O=C(Nc1nc(-c2cc3ccccc3o2)cs1)c1ccc(S(=O)(=O)N2CCCC2)cc1	2	43*	5	-2	-4
CCCC(=O)Nc1ccc2c(c1)OC[C@H](C)N(Cc1ccccn1)C[C@@H](C)[C@H](OC)CN(C)C2=O	-5	0	-3	-6	-7
C[C@@H]1CCCCO[C@H](CN(C)Cc2ccc(C(=O)O)cc2)[C@H](C)CN([C@@H](C)CO)C(=O)c2cc(NC(=O)c3ccncc3)ccc2O1	4	0	-4	32*	101*
COC(=O)c1cc(C#N)c(=O)[nH]c1C	0	0	-3	-2	-15
SMILES	ERAP1 HTS inh	FGF22 binding	MLL AF4-AF9 inh	DENV2 CPE rescue	RAD52 inh
C/C(O)=C(/C=NCC(=O)O)C(=O)Nc1nccs1	-1	43*	-1	nt	-21
CC(C)(C)OC(=O)C[C@@H]1C/C=C\C[C@H](CC(=O)NCCO)C(=O)N2CCC[C@H]2COC1=O	-6	0	nt	83*	-6
COCCCNc1ccn2nc(-c3ccc(Cl)cc3)cc2n1	2	0	-8	30*	-23
COc1ccc(NC(=O)COC(=O)C2=COCCO2)cc1OC	1	44*	-1	2	-11
O=C(NC1(Cc2ccccc2)CCN(CCc2cccs2)C1=O)c1ccccc1 (centres undefined)	-3	0	0	72*	-16
NC1=NC(=O)C(=Cc2ccccc2)S1	0	0	-1	30*	-15
CCCCCCCCN1C(=O)[C@H](CC(=O)NCCCCc2ccccc2)C[C@@]2(C(=O)OC)CC(C)(C)CC=C12	-1	0	nt	35*	-3
O=C(NCc1ccccc1)c1ccc(NC(=O)c2ccco2)cc1	-2	0	-1	1	-8
Cc1cc(C(=O)CSc2nn3c(=O)c(C(C)(C)C)nnc3s2)c(C)n1C1CC1	4	1.7*	7	3	-35
COc1ccc(N(CC(=O)Nc2cccnc2)S(C)(=O)=O)cc1	5	43*	-2	3	-15
CCCNC(=O)N1CC2(CN(CC3CCOCC3)C2)c2c([nH]c3cc(OC)ccc23)[C@H]1CO	0	0	-1	0	8
COc1ccc2c3c([nH]c2c1)[C@@H](CO)NCC31CCN(C(=O)C2CCCC2)CC1	-2	0	-1	78*	-71
Cc1cccc(S(=O)(=O)N2CC[C@@H]3[C@@H](CO)N(C)c4ccc(-c5ccc(C#N)cc5)cc4[C@@H]32)c1	1	0	-10	45*	16
O=C(Nc1ccc(Br)cc1F)C1CCN(c2nnc(-n3cccc3)s2)CC1	-1	0	0	26*	-29
O=C(C1CCC1)N1CC2(C1)[C@H](c1ccccc1)[C@@H](CO)N2C(=O)CC1CC1	2	nt	-2	-4	-19
CCC(=O)N1C[C@H](C)[C@@H](OC)CN(C)C(=O)c2ccc(NC(=O)C3CC3)cc2OC[C@@H]1C	2	nt	0	40*	4

Screens: PubChem BioAssay, Broad Institute
